According to PubChem BioAssay:
Activity calls are given as the source filed them.

Key:
[1] = E. coli DRC41 culture turbidity changes, primary screen, E. coli filamentation inducer project, strain DRC41, OD650, 48 h (AID 1152);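 also: E. coli MC1000 strain DRC41 lacking acrAB efflux pump and sulA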; details: E. coli DRC41 (acrAB sulA), higher = more signal, called active from +8 up or from −8 down
[2] = small-molecule binders of probe aLefty1, primary screen, biochemical, small-molecule microarray, 635/667 nm fluorescence (AID 1153); details: higher = more signal;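 also: score merges spot fluorescence with signal-to-noise ratio from the scanned slide images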
[3] = PSAC antagonists in infected red cells, primary screen, cell-based, P. falciparum Indochina, OD700, 1 h (AID 1154); details: P. falciparum Indochina infected RBC osmotic lysis, higher = more signal, called active from +8 up or from −8 down
[4] = PSAC antagonists in infected red cells, primary screen, cell-based, P. falciparum Indochina, OD700, 2 h (AID 1155);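 also: lysis reports solute entry through the parasite surface anion channel PSAC; channel blockers reduce lysis of infected cells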; details: P. falciparum Indochina infected erythrocytes, osmotic lysis OD700; higher = more signal, called active from +8 up or from −8 down
[5] = osmotic lysis modulators in infected erythrocytes, primary screen, PSAC antagonist project, cell-based, P. falciparum Indochina, OD700, 3 h (AID 1156); details: higher = more signal, called active from +8 up or from −8 down
[6] = PSAC antagonists in infected red cells, primary screen, cell-based, P. falciparum Indochina, OD700, 18 h (AID 1157); details: P. falciparum Indochina infected erythrocytes, osmotic lysis OD700, 18 h; higher = more signal, called active from +8 up or from −8 down
[7] = modulators of S6 phosphorylation in cells, primary screen, cell-based, A549, cytoblot, luminescence, serum-stimulated (AID 1158); details: A549 phospho-S6 cytoblot, 5 h, higher = more signal;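 also: serum-stimulated A549 lung adenocarcinoma cells; signal is phosphorylated S6 detected by cytoblot immunostaining with HRP secondary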
[8] = molecular target: NADPH oxidase 2 (Homo sapiens) (UniProt P04839); assay: NOX2-dependent H2O2 signal modulators, primary screen, NOX inhibitor project, cell-based, HEK293-NOX2, PMA-stimulated, Amplex Red fluorescence (AID 1159); details: 45 min, higher = more signal, called active from +8 up or from −8 down; also: test concentration not given here
Chain of NADPH oxidase 2 (Homo sapiens) (P04839 whole entry, looked up): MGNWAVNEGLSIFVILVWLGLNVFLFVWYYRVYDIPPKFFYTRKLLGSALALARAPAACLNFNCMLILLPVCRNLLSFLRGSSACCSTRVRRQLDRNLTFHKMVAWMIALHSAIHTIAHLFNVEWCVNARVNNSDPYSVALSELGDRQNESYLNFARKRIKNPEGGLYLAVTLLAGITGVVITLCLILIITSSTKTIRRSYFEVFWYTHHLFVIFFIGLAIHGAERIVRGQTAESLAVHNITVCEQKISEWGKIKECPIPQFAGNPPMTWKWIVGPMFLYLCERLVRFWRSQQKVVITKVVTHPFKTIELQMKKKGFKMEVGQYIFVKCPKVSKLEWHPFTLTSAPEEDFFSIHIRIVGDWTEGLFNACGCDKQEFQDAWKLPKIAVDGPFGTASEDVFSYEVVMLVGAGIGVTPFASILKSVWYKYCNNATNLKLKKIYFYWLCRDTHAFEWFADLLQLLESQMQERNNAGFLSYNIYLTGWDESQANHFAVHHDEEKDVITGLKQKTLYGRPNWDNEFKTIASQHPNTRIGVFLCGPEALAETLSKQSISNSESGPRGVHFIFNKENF

[9] = molecular target: NADPH oxidase 4 (Homo sapiens) (UniProt Q9NPH5); assay: NOX4-dependent H2O2 signal modulators, primary screen, NOX inhibitor project, cell-based, HEK293-NOX4, tetracycline-induced, Amplex Red fluorescence (AID 1160); details: 45 min, higher = more signal, called active from +8 up or from −8 down
Chain of NADPH oxidase 4 (Homo sapiens) (Q9NPH5 whole entry, looked up): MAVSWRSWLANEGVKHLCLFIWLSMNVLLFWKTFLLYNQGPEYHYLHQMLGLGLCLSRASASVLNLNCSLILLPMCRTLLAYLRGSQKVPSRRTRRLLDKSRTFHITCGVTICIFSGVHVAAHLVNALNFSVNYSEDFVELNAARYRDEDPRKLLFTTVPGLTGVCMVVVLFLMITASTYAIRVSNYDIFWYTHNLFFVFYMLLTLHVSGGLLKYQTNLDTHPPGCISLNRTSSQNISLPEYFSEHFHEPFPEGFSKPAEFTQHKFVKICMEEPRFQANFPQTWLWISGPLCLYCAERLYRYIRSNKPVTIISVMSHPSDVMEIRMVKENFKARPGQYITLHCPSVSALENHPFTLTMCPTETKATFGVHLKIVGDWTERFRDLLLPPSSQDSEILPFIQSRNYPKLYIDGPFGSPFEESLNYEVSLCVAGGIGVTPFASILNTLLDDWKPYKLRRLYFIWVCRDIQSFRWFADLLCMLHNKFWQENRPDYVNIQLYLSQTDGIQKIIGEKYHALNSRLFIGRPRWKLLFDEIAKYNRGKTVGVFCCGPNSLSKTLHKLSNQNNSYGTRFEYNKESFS

[10] = molecular target: NADPH oxidase 5 (Homo sapiens) (UniProt Q96PH1); assay: NOX5-dependent H2O2 signal modulators, primary screen, NOX inhibitor project, cell-based, HEK293-NOX5, Amplex Red fluorescence (AID 1161); details: HEK293-NOX5, ionomycin, 45 min, higher = more signal
Chain of NADPH oxidase 5 (Homo sapiens) (Q96PH1 whole entry, looked up): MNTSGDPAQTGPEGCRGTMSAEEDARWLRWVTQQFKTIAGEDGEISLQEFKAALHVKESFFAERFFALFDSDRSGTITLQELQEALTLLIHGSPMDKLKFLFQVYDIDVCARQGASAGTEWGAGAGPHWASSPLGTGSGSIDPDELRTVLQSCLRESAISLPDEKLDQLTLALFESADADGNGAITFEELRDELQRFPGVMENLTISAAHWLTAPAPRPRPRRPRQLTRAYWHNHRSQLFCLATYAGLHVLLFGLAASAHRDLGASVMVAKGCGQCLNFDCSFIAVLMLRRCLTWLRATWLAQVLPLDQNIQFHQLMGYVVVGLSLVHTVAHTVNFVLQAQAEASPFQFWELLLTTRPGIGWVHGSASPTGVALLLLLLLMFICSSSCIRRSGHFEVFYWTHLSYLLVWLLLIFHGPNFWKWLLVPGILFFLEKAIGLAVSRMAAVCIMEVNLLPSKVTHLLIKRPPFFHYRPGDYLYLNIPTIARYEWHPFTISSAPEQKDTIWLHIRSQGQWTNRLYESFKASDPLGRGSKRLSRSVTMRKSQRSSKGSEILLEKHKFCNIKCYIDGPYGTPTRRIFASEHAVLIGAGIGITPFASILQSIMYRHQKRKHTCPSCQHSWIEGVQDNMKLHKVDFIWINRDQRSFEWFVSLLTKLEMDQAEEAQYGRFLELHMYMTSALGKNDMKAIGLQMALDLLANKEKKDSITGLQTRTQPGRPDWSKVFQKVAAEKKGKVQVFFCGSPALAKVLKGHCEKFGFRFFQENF

[11] = A549 cell viability effects, profiling panel, calcein-AM fluorescence, 48 h, basal (AID 1162); details: higher = more signal; also: test concentration not given here
[12] = adipocyte viability effects, profiling panel, cell-based, 3T3-L1 adipocytes, calcein-AM fluorescence, 48 h, basal (AID 1163); details: 3T3-L1 adipocytes viability, higher = more signal; also: test concentration not given here
[13] = HepG2 cell viability effects, profiling panel, calcein-AM fluorescence, 48 h, basal (AID 1164); details: higher = more signal; also: test concentration not given here
[14] = MM1S cell viability effects, profiling panel, calcein-AM fluorescence, 48 h, basal (AID 1165); details: higher = more signal;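 also: viability of MM1S multiple myeloma cells under basal unstimulated conditions; test concentration not given here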
[15] = basal RPMI8226 viability, no added stimulus, profiling panel, cell-based, calcein-AM fluorescence, 48 h, PK04 Diversity Set (AID 1166); details: RPMI8226 myeloma viability, higher = more signal;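 also: cells grown under basal conditions without added stimulus; test concentration not given here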
[16] = basal HepG2 mitochondrial membrane potential changes, profiling panel, cell-based, JC-1 fluorescence, 24 h, 100 nL compound (AID 1167); details: higher = more signal; also: test concentration not given here
[17] = basal 3T3-L1 adipocyte mitochondrial potential changes, profiling panel, cell-based, JC-1 fluorescence, 3T3-L1 adipocytes, 24 h, 100 nL compound (AID 1168); details: JC-1 mitochondrial fluorescence, higher = more signal, called active from +8 up or from −8 down; also: test concentration not given here
[18] = basal RPMI8226 mitochondrial membrane potential changes, profiling panel, cell-based, JC-1 fluorescence, 24 h, 100 nL compound (AID 1169); details: RPMI8226 myeloma, JC-1 mitochondrial potential fluorescence, higher = more signal; also: test concentration not given here
[19] = basal MM1S mitochondrial membrane potential changes, profiling panel, cell-based, JC-1 fluorescence, 24 h, 100 nL compound (AID 1170); details: higher = more signal; also: test concentration not given here
[20] = A549 lung cancer cell viability effects, profiling panel, resazurin fluorescence, 24 h, PK04 Diversity Set (AID 1171); details: higher = more signal, called active from +8 up or from −8 down; also: test concentration not given here

SMILES	z-score [1]	composite z-score [2]	z-score [3]	z-score [4]	z-score [5]	z-score [6]	z-score [7]	z-score [8]	z-score [9]	z-score [10]	z-score [11]	z-score [12]	z-score [13]	z-score [14]	z-score [15]	z-score [16]	z-score [17]	z-score [18]	z-score [19]	z-score [20]
CC(C)C(=C=CC[C@@H](O)c1ccccc1OCCO)C[C@@H](O)c1cc(Cl)cc(Cl)c1O	-0.701 (inactive)	0.0004	22.2 (active)	5.74 (inactive)	-0.0473 (inactive)	1.56 (inactive)	-0.844	-1.79 (inactive)	-1.46 (inactive)	-1.8	-0.551	0.493	-1.07	-3.43	-3.96	-2.61	-0.00407 (inactive)	-0.847	-1.31	0.0062 (inactive)
C=CCN1C(=O)[C@]2(O[C@H](CCO)[C@@H]([Si](C)(C)c3ccc(OC)cc3)[C@@H]2C)c2ccccc21	-1.95 (inactive)	-0.33	11.9 (active)	2.43 (inactive)	-2.63 (inactive)	1.19 (inactive)	-0.613	-0.536 (inactive)	-0.0158 (inactive)	-1.23	-3.94	-0.448	-4.62	-2.7	-4.37	-3.42	-0.0442 (inactive)	-1.18	-2.21	-1.83 (inactive)
O=C1C2C=CC(C(O)c3cccs3)N(Nc3ccccc3)C2C(=O)N1c1ccccc1 (stereo not given)	-0.597 (inactive)	0.328	2.55 (inactive)	0.52 (inactive)	0.916 (inactive)	-0.423 (inactive)	2.34	-2.63 (inactive)	-3.57 (inactive)	-3.35	-0.125	0.715	-0.379	0.473	0.502	-1.72	0.673 (inactive)	-0.18	-0.542	-0.919 (inactive)
COc1ccc(C(O)C2C=CC3C(=O)N(C)C(=O)C3N2Nc2ccc([N+](=O)[O-])cc2[N+](=O)[O-])cc1OCc1ccccc1 (stereo not given)	-1.07 (inactive)	0.703	-0.686 (inactive)	0.958 (inactive)	0.0971 (inactive)	0.975 (inactive)	-1.21	0.0939 (inactive)	0.703 (inactive)	2.34	-0.65	-0.861	0.166	0.106	-0.499	-0.475	-0.74 (inactive)	0.0687	-0.371	-0.682 (inactive)
CC(C)(C)N1CC=CC23O[C@@H]4/C=C\CCCOC(=O)C4[C@H]2C(=O)N(CCCCCCO)[C@@H]3C1=O (stereo not given in full)	1.88 (inactive)	0.0903	1.64 (inactive)	-0.353 (inactive)	0.703 (inactive)	-0.331 (inactive)	1.97	0.834 (inactive)	-0.0239 (inactive)	2.04	0.0079	0.164	0.797	1.83	-0.0296	1.17	1.04 (inactive)	0.116	-0.892	0.204 (inactive)
CC(C)C[C@@H]1NC(=O)[C@@H]2C[C@H](C(=O)NCCCC[N+](C)(C)C)[C@H](c3ccc(O)cc3)N2C1=O	-0.04 (inactive)	-0.0145	1.32 (inactive)	0.281 (inactive)	-0.0501 (inactive)	0.449 (inactive)	0.145	-2.33 (inactive)	-1.4 (inactive)	-2.19	0.127	-0.302	-0.698	-0.104	-0.427	-0.65	-0.341 (inactive)	0.496	-0.548	-1.18 (inactive)
CO[C@H]1O[C@H](CO)[C@@H](OC(=O)Nc2ccc(C(F)(F)F)cc2)[C@H](OC(=O)Nc2ccccc2-c2ccccc2)[C@H]1OC(=O)Nc1ccccc1-c1ccccc1	-1.16 (inactive)	0.398	3.1 (inactive)	1.18 (inactive)	-2.21 (inactive)	1.16 (inactive)	-0.413	-3.25 (inactive)	-1.07 (inactive)	-0.439	-4.38	0.158	-5.26	-3.52	-3.98	0.235	0.0902 (inactive)	-0.867	-1.76	-6.26 (inactive)
C=CCNC(=O)[C@@H]1[C@H]2C(=O)O[C@H](c3ccccc3)[C@H](c3ccccc3)N2[C@H](c2ccccc2OCCO)[C@@]12C(=O)N(C(=O)OCCOC)c1ccc(C#CCCO)cc12	-0.288 (inactive)	0.209	2.62 (inactive)	1.15 (inactive)	0.123 (inactive)	0.167 (inactive)	0.568	1.57 (inactive)	1.31 (inactive)	0.165	0.614	0.393	1.53	-0.02	-0.615	-0.332	0.507 (inactive)	-0.868	-1.46	-0.0256 (inactive)
O=C1O[C@@H](c2ccccc2)[C@@H](c2ccccc2)N2[C@@H](c3ccc(O)cc3)[C@]3(C(=O)Nc4ccc(C#CC5=CCCCC5)cc43)[C@@H](C(=O)N3CCCCCCC3)[C@H]12	1.3 (inactive)	2.57	-0.781 (inactive)	-1.2 (inactive)	-0.993 (inactive)	-2.4 (inactive)	2.98	0.682 (inactive)	0.597 (inactive)	1.56	-0.361	0.967	0.606	0.212	-1.72	0.41	0.571 (inactive)	-0.527	0.135	-0.77 (inactive)
